HCV inh: blocks hepatitis C virus. actives 3.4% (n = 340,000). AID 651820. Potency, µM (titrated, usually from 41.8 µM), for the others: top-dose activity change, negative = inhibition, actives largely listed as inhibitors. Huh7.5.1 HCVcc-Cre infection, luciferase reporter, 44 h; active means well fitted inhibition curve with a large enough effect; inconclusive means small, poorly fitted or top-dose-only effect, or another doubt; inactive means no such curve, though single readings can be large or run the other way; further: potency means the concentration at half of the fitted maximal effect
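Cells seeded at 1,000/well and cultured 4 h, then compounds added followed by HCVcc-Cre virus (~0.5 moi). After 44 h further culture, luciferase substrate was added, plates held 15 min at room temperature, and luminescence read for 15 sec.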
FMDV inh: antivirals against foot and mouth disease virus | Potency, µM (highest dose often 57.9 µM), for inactives: at the highest dose activity change, negative = inhibition, most hits filed as inhibitors | FMDV antiviral cell-based qHTS | AID 1159524 | actives 1.2% (n = 410,000); calls by dose curve; tested in HEK293T cells; further: read-out not given here; potency means the concentration at half of the fitted maximal effect; nearly all actives have a fitted effect of over 45% in size
Lassa entry inh: Lassa virus entry inhibition. Potency, µM (doses to about 37.9 µM), for the others: at the top dose activity change, negative = inhibition, hits mostly inhibitors. actives 1.2% (n = 300,000). Lassa virus pseudotype entry inhibition, cell reporter; calls by dose curve; tested in HEK293 cells; further: potency means the concentration at half of the fitted maximal effect; nearly all actives have a fitted effect of over 50% in size
HCMV inh: human cytomegalovirus inhibition; HFF cells, HCMV-luciferase reporter, 72 h; hits give low values; actives 4.5% (n = 410,000); AID 1259415; activity change, negative = inhibition, % at 57.5 µM; in the data active means activity change below about -60%; inconclusive means no clear call, values can overlap the other calls; inactive means above about -39%
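Human foreskin fibroblasts infected with luciferase-reporter HCMV at MOI 1 PFU/cell, compounds at two doses. Luciferase measured 72 h post infection; normalized to buffer-only basal and Salinomycin (10uM) controls.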
MARV entry inh: inhibitors of Marburg virus binding or cell entry; Marburg virus pseudotyped entry inhibition, cell reporter; Potency, µM (series often up to 37.8 µM), without a hit: at the highest dose activity change, negative = inhibition, actives largely listed as inhibitors; actives 1.8% (n = 300,000); calls by dose curve; tested in HEK293 cells; further: potency means the concentration at half of the fitted maximal effect
The depositor's hits bear a star; ? = inconclusive; / = no result shown; ! = not confirmed by another sample; [ ] = another dose, or the depositor's remark. Sampled rows, rich in hits. Any-hit rate of the full collection: about 7.9%. On the % scale 0 is the no-effect control and ±100 the full control effect.

SMILES	HCV inh	FMDV inh	Lassa entry inh	HCMV inh	MARV entry inh
Cc1cc(C)c2nc(C(F)(F)F)c(C#N)c(N)c2c1	-26%	-8%	13%	?	?
CCOc1ccc(-n2c(SCC(=O)N3CCCc4ccccc43)nc3c([nH]c4ccccc43)c2=O)cc1	/	-18%	-15%[46.1 µM]	10	/
CCCCc1c(-c2ccc(OC)cc2)ncn1CCc1ccccc1OC	/	22µM*	/	-85*	/
O=C1NC(=S)N(c2ccccc2)C(=O)/C1=C/c1ccco1	21%	35µM*	21%[46.1 µM]	39	?
CCN(CC)C(=O)N1CCC2CCCCC2C1CN1C(=O)C2=C(CCCC2)C1=O (configuration not stated)	/	/	/	/	-14%
COc1ccccc1N1CCN(C(=O)C2CCCN(S(=O)(=O)c3ccc4c(c3)CCCN4C(C)=O)C2)CC1 (configuration not stated)	10µM*	28µM*	?	-89*!	11µM*
c1ccc(COc2ccccc2CNC2CCCC2)cc1	?	-23%	/	-27	?
COc1ccccc1CCn1cnc(C)c1CC(C)C	/	-22%	/	-17	/
CCC1CCCCN1CCCNC(=O)c1ccc2c(c1)N(Cc1ccccc1F)C(=O)c1ccccc1S2(=O)=O (configuration not stated)	/	-7%	?	-101*	?
COC(=O)c1cc2c(c3c4cc(C)ccc4n(S(=O)(=O)c4cccc(C)c4)c13)C(=O)N(Cc1ccccc1OC)C2	/	/	/	-31	/
Cc1cc(C)cc(NC(=O)CCCn2c3ccccc3c(=O)c3ccccc32)c1	/	?	?	-77*	/
Cc1cc(C)c(C(N)=O)c(SCC(=O)c2cc(C)n(-c3cc(C)on3)c2C)n1	2.2µM*	?	/	?	/
CCOC(=O)c1cnc2c(OC)cccc2c1NCc1cccnc1	-18%	?	/	-62*	/
O=C(Nc1nc(-c2cc(F)ccc2F)cs1)C1=NN(c2ccccc2)C(=O)CC1	3%	-31%	?	61	-1%
Cc1ccc(-n2ncc3c(N4CCN(C)CC4)ncnc32)cc1C	/	-37%	16%[46.1 µM]	24	/
CNC[C@H](Cc1ccccc1)NC[C@@H](Cc1cccc2ccccc12)NCCc1ccc(C)cc1	14%	-28%	/	?	/
CS(=O)(=O)N(CC(=O)Nc1cccc(Br)c1)Cc1ccccc1	7%	-16%	-26%[46.1 µM]	-15	?
Cc1ccccc1OCC(=O)NCCS(=O)(=O)N1CCN(c2ccc(F)cc2)CC1	-10%	-24%	-26%	13	-1%
COc1ccc(N(Cc2cccs2)C(=O)c2ccccc2C)cc1	/	?	-11%[46.1 µM]	3	?
Cc1nc([N+](=O)[O-])c(Br)n1CC(=O)c1ccccc1	?	?	-27%	2	?
Cc1ccsc1/C=N/Nc1ncc(Cl)cc1Cl	13µM*	-38%	?	?	-24%
COC(=O)c1c(NC(=O)CN2CCCc3ccccc32)sc(C)c1C	?	14%	-8%	?	-13%
CCCCn1c(N)c(N(CCC(C)C)C(=O)CCN2C(=O)C3CC=CCC3C2=O)c(=O)[nH]c1=O (configuration not stated)	9%	-2%	-13%	2	-19%[46.1 µM]
O/C=c1\ccc2cccc3nc(C(F)(F)F)nc1c23	?	13µM*	-3%	-26	?
CN1/C(=C\C(=O)Nc2ccc(Cl)cc2)C(C)(C)c2ccccc21	-24%	5%	-20%[46.1 µM]	?	?
SMILES	HCV inh	FMDV inh	Lassa entry inh	HCMV inh	MARV entry inh
CC(=O)Nc1ccc(OCC(O)Cn2c(C)nc3ccccc32)cc1 (configuration not stated)	-13%	-24%	-8%	-6	-26%[46.1 µM]
CCOC(=O)N1CCC(NCCNC(=O)c2ccccc2)CC1	6%	10%	8%	-70*!	-13%
O=C(Nc1nc(-c2cccs2)cs1)c1ccc(S(=O)(=O)N2CCCC2)cc1	?	10µM*	21µM*	-90*	12µM*
CN(C)c1cccc(CNc2nccc3[nH]c(-c4ccc(F)c(F)c4)nc23)c1	/	/	/	0	/
Clc1ccc(-n2cccc2CN2CCOc3ccc(CN4CCOCC4)cc3C2)nc1	/	-6%	/	/	/
Cn1c(-c2ccccc2)nc2cnc(Nc3cccc(OC(F)(F)F)c3)cc21	/	/	/	-79*	/
Nc1c(C(=O)O)sc2nc3c(cc12)CCCC3	12%	-4%	/	-5	/
C=CCn1c(C)cc(-c2csc(NC(=O)C3CCN(c4ncnc5sc(C)c(C)c45)CC3)n2)c1C	-19%	?	/	11	/
Clc1ccccc1-c1nc(NCCN2CCOCC2)c2ccccc2n1	/	7%	/	/	/
Cc1ccc(N2CCN(c3nc4ccc(C)cc4n4nnnc34)CC2)c(C)c1	/	-4%	?	-1	/
Cc1cccc2nc(-c3ccccn3)c(Nc3ccccc3)n12	/	?	11µM*	-82*	?
Cc1ccc(Cl)cc1NS(=O)(=O)c1ccccc1	8%	43%	?	-20	?
COc1cc(CNC(C)c2ccccc2)cc(Br)c1OCc1ccccc1 (configuration not stated)	?	0%	?	-31	7.9µM*
C[C@@H](NC(=O)CN(c1ccccc1)S(=O)(=O)N(C)C)c1ccccc1	/	-24%	16%[46.1 µM]	-105*	1%[46.1 µM]
CNC(=S)NNC(=O)COc1ccccc1C	-3%	/	5%	?	2%
CCOc1ccccc1NC(=O)c1cc(SC)ccc1Cl	22µM*	-5%	-25%	-27	?
COc1ccc(C)cc1N1C(=N)/C(=C2/Nc3ccccc3S2)C(c2ccccc2)C1=O (configuration not stated)	13%	25µM*	-1%	114	?
CCOc1ccccc1NC(=O)c1ccc(Cl)c(NC(=O)CC(c2ccccc2)c2ccccc2)c1	6%	/	-4%	-36	15µM*
Cc1ccc(-c2nc(-c3ccccc3)no2)c(Cl)c1	6%	-38%	/	-79*	/
CC(C)c1ccc(Nc2nc(NCc3ccco3)nc(N3CCOCC3)n2)cc1	10µM*	-12%	?	15	?
CC(C)(C)C(=O)c1c(N)[nH]c(C(=O)c2ccccc2)c1-c1ccc(Br)cc1	/	-24%	/	-31	/
CCOC(=O)c1ccc(N2C(=O)c3n[nH]c(-c4cccs4)c3C2c2ccc(O)c(OC)c2)cc1 (configuration not stated)	/	-28%	?	-74*	?
C[C@H](CO)N1C[C@H](C)[C@@H](CN(C)C(=O)NC2CCCCC2)Oc2c(NC(=O)C3CC3)cccc2C1=O	40%	50%	/	-100*	/
Cc1cc(/C=C(\C#N)c2nc3ccccc3[nH]2)c(C)n1C	?	2%	10µM*	74	?
COc1ccc(S(=O)(=O)N(CC(=O)NC(C)c2ccccc2)c2ccc(C)cc2)cc1OC (configuration not stated)	/	?	?	-88*	/
CC(=O)Nc1ccc(NC(=O)c2ccco2)cc1	7%	59%	?	19	18%

Screening results: PubChem, National Center for Advancing Translational Sciences (NCATS)
